Assay outcomes: PubChem BioAssay, several laboratories
V-ATPase pH – regulators of yeast V-ATPase proton transport; S. cerevisiae, pHLuorin cytosolic pH fluorescence; response, % at 10 µM; 0.37% of 350,000 active; in the data active = response mostly above about 7.3%, no sharp cut-off; inactive = mostly below about 5.4%; note: actives read high
NSD2 inh – blocks human histone methyltransferase NSD2; NSD2 peptide methylation, AlphaScreen, 120 min; inhibition, % at 12.5 µM; 0.54% of 310,000 active; in the data active = inhibition above about 50%
GC-B act – GC-B (human) receptor activation | P20594 | AID 1920062 | HEK293-GC-B cells, CNP EC30, cGMP TR-FRET; 0% at EC30 CNP, 100% saturating CNP | activation, % at 10 µM | 0.11% of 370,000 active;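 active = activation at 10 µM reaching about 35% in either raw or pattern-adjusted values, limit read from the data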
Efflux pump mplx – inhibitors of Candida antifungal efflux pumps expressed in yeast | AID 485275 | 0.44% of 330,000 active | inhibition, % at 10 µM | S. cerevisiae Candida pump triplex, Nile Red efflux;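 active = plate passing quality check with inhibition over a set limit, or well fluorescence over plate mean plus 4 SD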;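 note: Nile Red retained in pooled yeast measured as flow cytometry median fluorescence; higher means more Nile Red kept so more efflux inhibition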
Rce1 inh – blocks yeast Ras-converting enzyme | calls only | Q03530 | AID 2563 | 0.27% of 290,000 active | yeast membranes, quenched prenylated peptide cleavage fluorescence;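 active = fall in fluorescence gain of 50% or more versus controls, with final raw signal at or below 3038400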
Target sequence (Q03530 whole entry, looked up): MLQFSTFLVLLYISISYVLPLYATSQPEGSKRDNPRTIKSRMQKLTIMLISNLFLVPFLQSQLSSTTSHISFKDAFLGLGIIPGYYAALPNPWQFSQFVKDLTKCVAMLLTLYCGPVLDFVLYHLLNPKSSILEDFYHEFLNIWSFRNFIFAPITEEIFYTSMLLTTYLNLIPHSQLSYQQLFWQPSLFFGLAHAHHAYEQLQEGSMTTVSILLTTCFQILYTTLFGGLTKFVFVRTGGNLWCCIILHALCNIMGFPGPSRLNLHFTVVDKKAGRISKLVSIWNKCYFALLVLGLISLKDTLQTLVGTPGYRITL
NPR1 activator – GC-A (human) enzyme activation. P16066. HEK293 GC-A cells, cGMP TR-FRET, EC30 ANP; 0% at EC30 ANP, 100% saturating ANP. activation, % at 10 µM. 0.14% of 370,000 active; in the data active = activation above about 40%
AlphaScreen art – interferes with AlphaScreen signal, flagging NSD2 false positives; shares compounds with NSD2 inh; AlphaScreen artifact counterscreen, preloaded methylated H4 peptide; AC35, µM (series often up to 10 µM); 9.4% of 1,500 active; AID 1053174; call rule not given here
A number is an active result; 0 = inactive; - = no result shown; + = active, no number. Most compounds without a hit are left out; they make up all but 1.6% or so of the library.

SMILES	V-ATPase pH	NSD2 inh	GC-B act	Efflux pump mplx	Rce1 inh	NPR1 activator	AlphaScreen art
COc1ccc(C(C(=O)N(C)C2CCCC2)N(Cc2ccc(F)cc2)C(=O)c2cc(C)on2)cc1OC (stereo not given)	-	0	0	-	-	0	-
Cc1ccccc1Cn1cc(CN2[C@@H](C)COc3cc(Br)ccc3S2(=O)=O)nn1	-	-	0	-	-	0	-
CCN1/C(=C/c2ccc3cc(C)cc(C)c3[n+]2CC)Sc2cc(C)ccc21	0	113.2	0	-	-	0	9.69µM
COc1ccc(/C=C2/SC(=S)N(Cc3ccccc3)C2=O)cc1O	0	0	0	0	0	0	-
CC1(C)C2CCC1(C)C(OC(=O)CSc1nc(N)cc(=O)[nH]1)C2 (stereo not given)	0	80.2	0	0	0	0	0
Cc1ccc(NC(=O)CC2SC3=NCCN3C2=O)cc1 (stereo not given)	0	0	0	0	-	0	-
O=C1C=C(N2CCOCC2)c2ccccc2C1=O	0	+	0	0	0	0	0
COc1ccc(N=c2scc(C)n2CCCN2CCCC2=O)cc1	0	151.3	0	0	0	0	0
CNCc1ccccc1Sc1ccc(OC)c(OC)c1	0	56.2	0	0	0	0	0
O=S1(=O)c2ccc(N3CCCC3)cc2Oc2ccccc2CN1Cc1cn(Cc2cccc(C(F)(F)F)c2)nn1	-	-	0	-	-	0	-
Cc1cc(=O)oc(C)c1C(=O)OCC(=O)c1ccccc1	0	53.7	0	0	0	0	0
COc1ccccc1N1CCN(CC(=O)c2ccc(F)cc2)CC1	0	0	0	0	0	0	-
CC1=NN(c2ccccc2)C(=O)/C1=C/N(C)C	0	70.8	0	0	0	0	0
COc1cccc(CN2C(=O)C(C)N(C(=O)c3c(F)cccc3F)c3ccccc32)c1 (stereo not given)	0	104.2	0	0	0	0	0
O=C(NC1CCCCN(Cc2cccc(F)c2)C1=O)c1ccc(-c2ccccc2)cc1 (stereo not given)	-	-	0	-	-	0	-
Cc1cccc(NC(=S)N2CCN(c3ccccc3F)CC2)c1C	0	57.0	0	0	0	0	0
Cc1ccc(-n2c(Cc3cccs3)nnc2SCC(=O)Nc2cccc3ccccc23)cc1	-	0	0	-	-	0	-
O=C(NC1CCCc2ccccc21)c1ccccc1OC(F)F (stereo not given)	0	94.9	0	0	0	0	0
O=C(NC1CCCc2ccccc21)c1ccccc1Cl (stereo not given)	0	0	0	0	0	0	-
O=C(O)COc1ccc2c(c1)O/C(=C\c1ccco1)C2=O	0	65.9	0	0	0	0	0
C[C@H]1[C@@H](OC(=O)Nc2ccccc2Cl)CC[C@@]23CCCN2C(=O)CCC[C@@H]13	-	-	0	-	-	0	-
C/C(=C\C(=O)c1ccccc1)Nc1ccc(O)cc1	0	78.1	0	0	0	0	0
C[C@@H](C(=O)Nc1ccc2ccccc2c1)[C@H]1C[C@]1(C)[C@H](NC(=O)OCc1ccccc1)c1ccccc1	0	-	0	0	0	0	-
Cc1c(N=C2NC(=O)C(CC(=O)Nc3ccccc3)S2)c(=O)n(-c2ccccc2)n1C (stereo not given)	0	0	0	0	0	0	-
Cc1ccccc1NC(=O)c1ccc(Cl)c(NC(=O)c2ccco2)c1	-	0	-	-	-	-	-
SMILES	V-ATPase pH	NSD2 inh	GC-B act	Efflux pump mplx	Rce1 inh	NPR1 activator	AlphaScreen art
O=C(CCCl)NC1CCCCN(Cc2ccc(OC(F)(F)F)cc2)C1=O (stereo not given)	-	-	0	-	-	0	-
CCOC(=O)N1CCN(C(=O)c2ccccc2CCc2ccccc2)CC1	0	0	0	0	0	0	-
CC1C(=O)N(Cc2ccccc2F)c2ccccc2N1C(=O)c1c(F)cccc1F (stereo not given)	0	0	0	0	0	0	-
O=C(OCc1cccc2ccccc12)C1CC(=O)N(c2ccccc2)C1 (stereo not given)	0	79	0	0	0	0	0
CCOC(=O)c1ccc(S(=O)(=O)N2CCN(c3ccccn3)CC2)cc1	0	50.6	0	0	0	0	0
CCOC(=O)[C@@]12CN(C(=O)OC(C)(C)C)CC=C1N(Cc1ccc(OC)cc1)C(=O)[C@H]2CC(=O)N1CCCCC1	-	-	0	-	-	0	-
